The values that follow come from ChEMBL document CHEMBL1157539, “Thousands of chemical starting points for antimalarial lead identification” (Nature, 2010).

Where “and” joins values, the source holds several entries; their conditions need not be identical. Equal values may be shown once.

What all share (type): functional
Assay [1] concerns Plasmodium falciparum. In words: GSK_TCMDC: Inhibition of Plasmodium falciparum 3D7 in whole red blood cells, using parasite LDH activity as an index of growth. Test compounds present at 2uM.
Assay [2] deals with Plasmodium falciparum. In words: GSK_TCMDC: Inhibition of Plasmodium falciparum Dd2 in whole red blood cells, using parasite LDH activity as an index of growth. Test compounds present at 2uM.
The subject of a further assay is HepG2. In words: GSK_TCMDC: Percent inhibition of human HepG2 cell line. Test compounds present at 10uM.

As a reminder, the Inhibition is the drop in the measured response relative to a control, in per cent. A lower Inhibition goes with a weak effect.

As for `Cl.O=C1CSc2ccc(CNC3CCN(CCc4c(Cl)cnc5ccc(F)cc45)CC3)nc2N1`, the Inhibition with Plasmodium falciparum [1] came out at 98%; with Plasmodium falciparum [2], 52%; in the assay on HepG2, 21%.
Consider `CN(C)C(=O)O[C@@H]1CN[C@H](C#Cc2cc3ncnc(Nc4ccc5c(cnn5Cc5cccc(F)c5)c4)c3s2)C1.Cl`, for which the Inhibition in the assay on Plasmodium falciparum [1] worked out at 97%; with Plasmodium falciparum [2], 68%; in the assay with HepG2, 0%.
The matching figures for `CC(C)N1CCC(NC(=O)N2CCCN(c3ncnc4cc(-c5ccccc5)sc34)CC2)CC1.O=C(O)C(F)(F)F`: 87%, 11% and 31%.
As to `O=C(Nc1cccc(CN2CCCN(Cc3cccc(O)c3)CC2)c1)c1ccc2ccccc2c1.O=C(O)C(F)(F)F`, the values for the Inhibition in the assay on Plasmodium falciparum [1], in the assay with Plasmodium falciparum [2] and in the assay on HepG2 were 97%, 42% and 21%, respectively.
The matching figures for `COc1cc(NC(=O)/C=C/c2ccccc2OC(F)(F)F)cc(OCCN2CCCCC2)c1.O=C(O)C(=O)O`: 96%, 6% and 25%.
The matching figures for `CCNc1cc(C(=O)N[C@@H](Cc2ccccc2)[C@H](O)CNC2(CCC(C)C)CC2)cc(N2CCCCS2(=O)=O)c1.Cl`: 90%, 52% and 6%.
The matching figures for `Cl.c1ccc2nc(NCCCCCCCCNc3ccc4ccccc4n3)ccc2c1`: 100%, 37% and 52%.
As for `C[C@H](Cc1ccc(OCCCCCOc2ccc(C[C@@H](C)NC[C@H](O)c3cccc(Cl)c3)cc2)cc1)NC[C@H](O)c1cccc(Cl)c1.Cl`, the Inhibition in the assay on Plasmodium falciparum [1] was 99%; with Plasmodium falciparum [2], 100%; in the assay with HepG2, 99%.
Take `Cc1cccc2nc(-c3ccc(-c4cccc(CN5CCN(CCN6CCOCC6)CC5)c4)s3)[nH]c12.O=C(O)C(F)(F)F`: the Inhibition in the assay on Plasmodium falciparum [1] was found to be 100%; in the assay with Plasmodium falciparum [2], 83%; in the assay on HepG2 it was 33%.
For the molecule `COC(=O)C1=C(C)NC2=C(C(=O)CC(c3ccc(OC)c(OC)c3)C2)C1c1cccc(O)c1` (configuration not stated), the values for the Inhibition in the assay on Plasmodium falciparum [1], with Plasmodium falciparum [2] and with HepG2 were 99%, 69% and 2%, respectively.
Consider `O=C(NCCc1ccccc1)N(Cc1ccccc1-c1cccc(CNCCc2ccccc2)c1)C1CCN(Cc2ccccc2)CC1.O=C(O)C(F)(F)F`, for which the figures for the Inhibition in the assay with Plasmodium falciparum [1], in the assay with Plasmodium falciparum [2] and with HepG2 were 100%, 88% and 100%, respectively.
Regarding `Cn1c(=O)c2nc(-c3ccc(Cl)cc3)nnc2n(CCCC#N)c1=O`, the Inhibition in the assay with Plasmodium falciparum [1] is 99%; in the assay with Plasmodium falciparum [2], 98%; in the assay with HepG2, 6%.
The matching figures for `O=C(NCc1ccc(F)cc1)Nc1ccc(-c2cccc(-c3nc4cc(F)ccc4[nH]3)c2)cc1`: 100%, 99% and 31%.
The matching figures for `CC(C)N1CCN(C(CN2CCN(CCCOc3ccc4nonc4c3)CC2)c2ccc(F)cc2)CC1.Cl` (configuration not stated): 97%, 40% and 0%.
The matching figures for `Cl.N#Cc1ccc2c(c1)CCN(CCC1CCC(NC(=O)/C=C/c3c[nH]c4ccc(F)cc34)CC1)CC2` (configuration not stated): 100%, 83% and 18%.
With `Cc1ccc(O)cc1Nc1c(C(N)=O)cnc2ccc(-c3cncs3)cc12`, the Inhibition in the assay on Plasmodium falciparum [1] was 100%; with Plasmodium falciparum [2], 99%; in the assay with HepG2 it was 21%.
The matching figures for `O=C(Nc1ccc(Cl)cc1)c1ccc(CN2CCCN(Cc3ccsc3)CC2)cc1.O=C(O)C(F)(F)F`: 88%, 1% and 48%.
The matching figures for `Cc1ccc(NC(=O)c2ccc(N3CCN(c4ccncc4)CC3)cc2)cc1F.O=C(O)C(F)(F)F`: 100%, 79% and 47%.
The matching figures for `CCOC(=O)C(NC(=O)c1ccc([N+](=O)[O-])o1)C(C)C` (configuration not stated): 87%, 8% and 0%.
Take `O=C(C1CCCC1)N1CCOC(CCN2CCC(c3ccccc3)CC2)(c2ccc(Cl)c(Cl)c2)C1` (configuration not stated): the Inhibition with Plasmodium falciparum [1] is listed as 88%; in the assay with Plasmodium falciparum [2], 77%; with HepG2, 16%.
In the case of `CN(CCCNCc1cccc2ccccc12)CCCNCc1cccc2ccccc12.Cl`, the figures for the Inhibition in the assay with Plasmodium falciparum [1], in the assay on Plasmodium falciparum [2] and with HepG2 were 100%, 94% and 93%, respectively.
The matching figures for `CCOc1ccc(C2CCN(CCN3CCC(NC(=O)c4ccc(-c5ccc(C(F)(F)F)cc5)cc4)CC3)CC2)c(OCC2CC2)c1`: 99%, 65% and 13%.
The matching figures for `Clc1ccc(-c2cnc3ccc(NCc4ccncc4)nn23)cc1`: 98%, 98% and 25%.
Regarding `C=C[C@H]1CN2CC[C@H]1C[C@H]2[C@H](O)c1ccnc2ccc(OC)cc12.Cl` [QUININE HYDROCHLORIDE], the Inhibition in the assay with Plasmodium falciparum [1] was 99% and 100%; in the assay with Plasmodium falciparum [2], 79% and 99%; with HepG2, 13% and 0%.
With `CSc1ccc(CN2CCC(CNC(=O)c3cc(-c4ccccc4F)cs3)C2)cc1.O=C(O)C(F)(F)F` (configuration not stated), the Inhibition came to 90% with Plasmodium falciparum [1], 13% with Plasmodium falciparum [2] and 32% in the assay on HepG2.
The matching figures for `O=C(C=Cc1ccc(Cl)c(Cl)c1)NCCCCCN1CCC(CCNC(=O)c2ccc3c(c2)OCO3)CC1`: 99%, 2% and 35%.
In the case of `O=C(Nc1ccc(F)c(Cl)c1)NC1CCN(c2ccnc3cc(Cl)ccc23)C1.O=C(O)C(F)(F)F` (configuration not stated), the Inhibition in the assay with Plasmodium falciparum [1] came out at 100%; with Plasmodium falciparum [2], 74%; in the assay on HepG2, 37%.
Regarding `Cc1nc2nc(N)nc(N)c2c(C)c1Cc1ccccc1Cl.Cl`, the Inhibition in the assay on Plasmodium falciparum [1] came to 93%; in the assay on Plasmodium falciparum [2] it was 0%; in the assay with HepG2, 63%.
In the case of `COc1cc(-c2cnc(N)c(-c3nc4ccccc4[nH]3)c2)cc(OC)c1OC.Cl`, the Inhibition is given as 100% in the assay on Plasmodium falciparum [1], 57% in the assay on Plasmodium falciparum [2] and 59% in the assay with HepG2.
